Assay outcomes deposited in PubChem BioAssay by National Center for Advancing Translational Sciences (NCATS).
Vif-APOBEC3F blk – inhibitors of Vif-A3F interaction; HeLa A3F-eYFP + Vif (tagged APOBEC3F with the HIV-1 protein that degrades it), YFP fluorescence increase; Potency, µM (highest dose often 46.1 µM), without a hit: at the highest dose activity, negative = active; 390,000 tested, 0.2% active; also: potency is read from the fitted curve at half-maximal effect; % of control where 0% means no effect; nearly all actives have a fitted effect of over 65% in size
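Fluorescence increase (Ex 488/Em 500-530) after overnight compound treatment at 37 deg C flags inhibition of Vif-driven A3F-eYFP loss in stable HeLa A3F-eYFP/Vif cells seeded overnight beforehand.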
Vif-APOBEC3G blk – inhibitors of Vif-APOBEC3G interaction; Q9HC16; Potency, µM (doses to about 46.1 µM), for the others: top-dose activity, negative = active, actives largely listed as inhibitors; HeLa A3G-eYFP + Vif (tagged APOBEC3G with the HIV-1 protein that degrades it), YFP fluorescence, overnight; 410,000 tested, 0.076% active; also: potency is read from the fitted curve at half-maximal effect; % is scaled to controls: 0 for no effect and ±100 for the full control effect; nearly all actives have a fitted effect of over 60% in size
Target sequence (Q9HC16 whole entry, looked up): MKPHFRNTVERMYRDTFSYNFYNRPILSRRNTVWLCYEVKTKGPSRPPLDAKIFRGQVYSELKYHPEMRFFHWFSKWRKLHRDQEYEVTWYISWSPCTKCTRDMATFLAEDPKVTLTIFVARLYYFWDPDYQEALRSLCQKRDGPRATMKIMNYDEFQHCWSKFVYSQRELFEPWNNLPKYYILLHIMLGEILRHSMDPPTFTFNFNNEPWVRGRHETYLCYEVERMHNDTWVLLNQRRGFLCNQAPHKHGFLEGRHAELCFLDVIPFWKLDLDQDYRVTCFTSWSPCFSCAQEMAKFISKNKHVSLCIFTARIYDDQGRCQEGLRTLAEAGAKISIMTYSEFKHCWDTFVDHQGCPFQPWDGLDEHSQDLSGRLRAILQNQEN
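Read-out is eYFP fluorescence (Ex 488/Em 500-530) from Vif-expressing HeLa A3G-eYFP cells; more signal means A3G escaped Vif-mediated degradation. Cells plated overnight, compound pinned in, incubated overnight at 37 deg C.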
MCF10A rereplic – induces DNA re-replication in MCF 10a normal breast cells | MCF 10A DNA re-replication, Hoechst nuclear intensity, 48 h | Potency, µM (doses to about 46.1 µM), inactives show at the top dose activity, positive = re-replication, hits mostly activators | 350,000 tested, 2.9% active | AID 624296; also: potency is read from the fitted curve at half-maximal effect; % of control where 0% means no effect; nearly all actives have a fitted effect of over 50% in size
SW480 rereplic – DNA re-replication induction in SW480 cells | 340,000 tested, 1.8% active | Potency, µM (top dose mostly 46.1 µM), without a hit: at the top dose re-replication activation, usual class: activators | SW480 DNA re-replication, Hoechst DNA content imaging, 48 h | AID 624297; also: potency is read from the fitted curve at half-maximal effect; % of control where 0% means no effect; nearly all actives have a fitted effect of over 55% in size
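First, 250 cells per well were seeded. Next, compound or vehicle (23 nL) was pinned in, plates sat 48 hr at 37 C. Finally Hoechst was added for 40 min before fluorescence scanning.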
Giardia kill – kills Giardia lamblia | Giardia lamblia trophozoite viability | activity change, % at 7.66 µM, hits read low | 340,000 tested, 0.15% active | AID 540267; in the data active = activity change below about -80%; inconclusive = between about -30% and that limit;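 also: parasites exposed to compound for two days anaerobically before the ATP read; % is scaled to controls: 0 for no effect and ±100 for the full control effect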
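Anaerobic 48 hrs incubation at 37 deg C of 100 trophozoites/well with test compounds; ATPLite 1-Step luminescence, 15-30 min RT, reports cellular ATP as viability.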
IL-1B inflam inh – inflammasome signaling inhibition, IL-1 beta readout; AID 743279; 360,000 tested, 4.7% active; THP-1 LPS/ATP IL-1B secretion, AlphaLISA, 16 h; stronger effect = lower value; activity change, % at 57.5 µM; in the data active = activity change below about -50%; inconclusive = mostly about -30% to -49%; also: % is scaled to controls: 0 for no effect and ±100 for the full control effect
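THP-1 cells pretreated 1 hr with compounds (up to 57.5 uM final), then stimulated with LPS (250 ng/mL final) plus ATP (1.25 mM final); secreted IL-1B measured by AlphaLISA after 16 hr, decreased signal indicating inhibition.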
* = called active by the depositor. Hits are enriched below; roughly 6.9% of the tested compounds scored in any of these assays. Unless noted, calls follow the shape of the dose curve; as a rule, active = well fitted curve in the direction sought with a large enough effect; inconclusive = small, poorly fitted or top-dose-only effect, or another doubt; inactive = no such curve, though single readings can be large; an effect the other way counts as inactive or inconclusive.

Results for COC(=O)C(Cc1c[nH]c2ccccc12)NC(=O)COc1ccc(Cl)cc1Cl (centres undefined) ?
Vif-APOBEC3F blk: -15.2%; Vif-APOBEC3G blk: 3.9%; Giardia kill: 12.7

How did CCOC(=O)CSc1nc2cc(OC)c(OC)cc2cc1C#N do in these assays?
Vif-APOBEC3G blk: -0.2%; Giardia kill: 17.2

Results for COc1ccc(C(=O)N2c3ccc(C)cc3C(C)(c3ccccc3)CC2(C)C)cc1 (centres undefined) ?
Vif-APOBEC3F blk: -1.4%; Vif-APOBEC3G blk: 3.2%

How did CCn1c(CNc2ccc(Cl)cc2)nnc1SCc1ccccc1 do in these assays?
Vif-APOBEC3F blk: -6.9%; Vif-APOBEC3G blk: 1.5%; MCF10A rereplic: 9.8%; SW480 rereplic: -1.0%; Giardia kill: 12.7; IL-1B inflam inh: -76.4*

Results for C[C@H](CO)N1C[C@H](C)[C@@H](CN(C)C(=O)Nc2ccccc2)Oc2ccc(NC(=O)Nc3ccc(C(F)(F)F)cc3)cc2C1=O ?
Vif-APOBEC3F blk: 0.6%; Vif-APOBEC3G blk: -6.7%; MCF10A rereplic: 25.5%; SW480 rereplic: -0.8%; Giardia kill: -3.9; IL-1B inflam inh: -9.7

What do the screens show for `Fc1ccc(COc2ccc3ccccc3c2CNc2nn[nH]n2)cc1`?
Vif-APOBEC3F blk: -0.7%; Vif-APOBEC3G blk: 12.6µM*; MCF10A rereplic: inconclusive; SW480 rereplic: inconclusive; Giardia kill: -1.4; IL-1B inflam inh: -10.2

Results for Cc1ccc(Cn2cc(/C=C(/C#N)C(=O)Nc3cccc(Cl)c3)c3ccccc32)cc1 ?
Vif-APOBEC3F blk: 0.8%; Vif-APOBEC3G blk: 0.8%

What do the screens show for `Nc1nc(=S)[nH]c(N)c1N`?
Vif-APOBEC3G blk: 0.9%

How did CC(C)(C)c1ccc(OCC(O)CNC(=O)c2ccccc2C(=O)O)cc1 (centres undefined) do in these assays?
Vif-APOBEC3F blk: 6.4%; Vif-APOBEC3G blk: 2.9%; MCF10A rereplic: 2.1%; SW480 rereplic: -31.7%; Giardia kill: -2.4; IL-1B inflam inh: 23.8

What do the screens show for `C=C1SC(Nc2c(C)cccc2C)=NC12CCCCC2`?
Vif-APOBEC3F blk: inconclusive; Vif-APOBEC3G blk: 0.2%; MCF10A rereplic: 14.9%; SW480 rereplic: -21.9%; Giardia kill: 8.8

What do the screens show for `CCOC(=O)c1cc2c(=O)n3cccc(C)c3nc2n(CC(C)C)c1=NC(=O)c1ccco1`?
Vif-APOBEC3F blk: -1.6%; Vif-APOBEC3G blk: -1.4%; MCF10A rereplic: inconclusive; SW480 rereplic: inconclusive; Giardia kill: 8.2; IL-1B inflam inh: -4.3

How did O=CC(=O)c1ccc(F)cc1 do in these assays?
Vif-APOBEC3G blk: 3.5%

Results for COc1ccc(CSC(=N)N)cc1[N+](=O)[O-] ?
Vif-APOBEC3F blk: -7.7%; Vif-APOBEC3G blk: inconclusive; MCF10A rereplic: inconclusive; SW480 rereplic: inconclusive; Giardia kill: 4.4; IL-1B inflam inh: -59.6*

What do the screens show for `O=C(c1ccc(Cl)cc1)c1cc([N+](=O)[O-])ccc1N1CCOCC1`?
Vif-APOBEC3F blk: -16.2%; Vif-APOBEC3G blk: inconclusive; MCF10A rereplic: inconclusive; SW480 rereplic: 0.651µM*; Giardia kill: -24.5; IL-1B inflam inh: 45.0

How did CCCCCCC1CCC(C(=O)NC(CCSC)C(=O)NC(C(=O)OC)C(C)C)CC1 (centres undefined) do in these assays?
Vif-APOBEC3F blk: -2.3%; Vif-APOBEC3G blk: 0.2%; MCF10A rereplic: 7.31µM*; SW480 rereplic: 17.5%; Giardia kill: 0.4; IL-1B inflam inh: 2.6

Results for Cc1ccc(C)c(Cn2c(=O)cc(C)c3c(C)nn(C)c32)c1 ?
Vif-APOBEC3F blk: -12.7%; Vif-APOBEC3G blk: -4.4%

What do the screens show for `CCOc1ccc(CCNC(=O)c2cc3c(=O)oc4ccc(C)cc4c3s2)cc1OCC`?
Vif-APOBEC3F blk: -0.3%; Vif-APOBEC3G blk: -1.1%

What do the screens show for `Cc1cc(Cl)c(S(=O)(=O)N2CCCCCC2)cc1OCC(=O)NC1CCCCC1`?
Vif-APOBEC3F blk: -1.3%; Vif-APOBEC3G blk: 1.5%; MCF10A rereplic: 0.1%; SW480 rereplic: -5.6%; Giardia kill: -14.8; IL-1B inflam inh: -6.4

What do the screens show for `Cc1cc(=O)n(Cc2ccccc2Cl)c2c1c(C)nn2-c1ccccc1`?
Vif-APOBEC3F blk: 1.9%; Vif-APOBEC3G blk: -0.3%

How did CCCC(=O)N1CCN(c2ccc(NC(=O)c3cc4ccccc4o3)cc2Cl)CC1 do in these assays?
Vif-APOBEC3F blk: -5.1%; Vif-APOBEC3G blk: -13.8%; MCF10A rereplic: 6.51µM*; SW480 rereplic: 1.8%; Giardia kill: 1.6; IL-1B inflam inh: -110.9*

What do the screens show for `COc1ccc(-c2cc(C(=O)Nc3c(C(=O)c4ccc(C)c(F)c4)oc4ccccc34)no2)cc1`?
Vif-APOBEC3F blk: 0.4%; Vif-APOBEC3G blk: 1.7%

Results for Cc1cccc(C(=O)N(Cc2ccco2)Cc2ccccc2F)c1 ?
Vif-APOBEC3F blk: -7.4%; Vif-APOBEC3G blk: 3.9%

What do the screens show for `CCN(CC)c1ccc(/C=N/NC(=O)c2cccc(S(=O)(=O)Nc3ccccc3OC)c2)cc1`?
Vif-APOBEC3F blk: 9.4%; Vif-APOBEC3G blk: -1.0%; MCF10A rereplic: 16.4µM*; SW480 rereplic: 2.1%; Giardia kill: -3.0; IL-1B inflam inh: 0.0

Results for O=C(CCn1cnc2ccccc21)N/N=C/c1ccccc1O ?
Vif-APOBEC3F blk: 0.7%; Vif-APOBEC3G blk: -6.5%; MCF10A rereplic: inconclusive; SW480 rereplic: 8.2µM*; Giardia kill: -1.6; IL-1B inflam inh: 252.6

Results for CCCCCCCCCCCCCCCCOC(=O)N1CCN(/[N+]([O-])=N/Oc2ccc([N+](=O)[O-])cc2[N+](C)=O)CC1 ?
Vif-APOBEC3G blk: -0.6%

What do the screens show for `COc1ccc(-c2cc(C(=O)N3CCCCC3)c3ccccc3n2)cc1OC`?
Vif-APOBEC3F blk: 0.4%; Vif-APOBEC3G blk: -2.0%; MCF10A rereplic: inconclusive; SW480 rereplic: 30.6%; Giardia kill: 14.9; IL-1B inflam inh: -69.3*

What do the screens show for `O=C1OC(Nc2ccc3c(c2)OCO3)c2ccccc21` (centres undefined)?
Vif-APOBEC3F blk: 0.6%; Vif-APOBEC3G blk: inconclusive; MCF10A rereplic: inconclusive; SW480 rereplic: inconclusive; Giardia kill: 14.3; IL-1B inflam inh: -124.2*

Results for Cc1ccc(-c2csc3ncnc(-n4cnc5ccccc54)c23)cc1 ?
Vif-APOBEC3F blk: -2.4%; Vif-APOBEC3G blk: inconclusive; MCF10A rereplic: 9.2µM*; SW480 rereplic: inconclusive; Giardia kill: -11.9; IL-1B inflam inh: inconclusive
